Compounds with a hit are over-represented: about 1.4% of the library has one in this group of screens.
MmCpn inh: blocks the Methanococcus maripaludis chaperonin Mm-Cpn. purified Mm-Cpn ATPase, ADP Transcreener TR-FRET. AID 504842. Potency, µM (highest dose often 76.9 µM), inactives show at the highest dose activity, negative = inhibition, most hits filed as inhibitors. hit rate 0.031% among 330,000; note: potency is the fitted concentration of half-maximal effect; % is set by controls: 0 for no effect and ±100 for the full control effect; nearly all actives have a fitted effect of over 80% in size
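ATPase turnover read by TR-FRET ADP competition (Eu cryptate antibody/ADP-d2, 665/590 nm): 10uM ATP final, 25nM Mm-CPN final, 30 min 37degC after 10-min compound preincubation, pH 7.4 Tris/KCl/MgCl2/DTT buffer.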
p53 reactivator: restores transcriptional activity of mutant p53 | H1299 p53-A138V BP100-luciferase reporter, luminescence, 24 h | Potency, µM (series often up to 92.2 µM), inactives show top-dose activity change, positive = activation, most hits filed as activators | hit rate 0.063% among 320,000 | AID 504706; note: potency is the fitted concentration of half-maximal effect; % of control where 0% means no effect; nearly all actives have a fitted effect of over 45% in size
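H1299 (p53-null), stable ts p53-A138V + BP100-Luc; 1000 cells/well, Opti-MEM/10% FBS; cpd 4 pt, 1:5; 24 h, 37 deg C, 5% CO2; detection reagent 10 min RT; luminescence.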
ALOX12 inh: inhibitors of human 12S-lipoxygenase ALOX12. hit rate 1.1% among 580,000. purified 12hLO, xylenol orange hydroperoxide absorbance. Potency, µM (highest dose often 108 µM), without a hit: top-dose activity change, negative = inhibition, most hits filed as inhibitors. P18054; note: potency is the fitted concentration of half-maximal effect; % is set by controls: 0 for no effect and ±100 for the full control effect
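Purified human 12hLO (150 nM final) in 25 mM Hepes, 0.01% Triton X-100, pH 7.0 was preincubated 15 min at room temperature with compound. Then 40 uM arachidonic acid was added, 30 min. Hydroperoxide was read by Fe-XO absorbance ratio 573/405 nm.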
PINK1 modulator: modulators of PINK1 expression. hit rate 0.2% among 410,000. PINK1 immunofluorescence, high-content cytometry, 24 h. Potency, µM (titrated, usually from 76.6 µM), inactives show at the top dose activation (PINK1 increase), most hits filed as activators; active = well fitted activation curve with a large enough effect; inconclusive = small, poorly fitted or top-dose-only effect; cell line not stated here; note: potency is the fitted concentration of half-maximal effect; % of control where 0% means no effect; nearly all actives have a fitted effect of over 65% in size
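Measures PINK1 amount and localization on or inside mitochondria by immunofluorescence. Stable cells get compounds at 5 concentrations for 24 hours before fixation and staining; CCCP controls included.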
S-ASM inh: inhibitors of human secretory acid sphingomyelinase. hit rate 0.006% among 340,000. AID 504937. Potency, µM (series often up to 57.5 µM), for the others: at the top dose activity change, negative = inhibition, usual class: inhibitors. P17405. placental ASM, HMU-PC fluorogenic substrate, 60 min; note: potency is the fitted concentration of half-maximal effect
Target sequence (P17405 47-631 limits assumed): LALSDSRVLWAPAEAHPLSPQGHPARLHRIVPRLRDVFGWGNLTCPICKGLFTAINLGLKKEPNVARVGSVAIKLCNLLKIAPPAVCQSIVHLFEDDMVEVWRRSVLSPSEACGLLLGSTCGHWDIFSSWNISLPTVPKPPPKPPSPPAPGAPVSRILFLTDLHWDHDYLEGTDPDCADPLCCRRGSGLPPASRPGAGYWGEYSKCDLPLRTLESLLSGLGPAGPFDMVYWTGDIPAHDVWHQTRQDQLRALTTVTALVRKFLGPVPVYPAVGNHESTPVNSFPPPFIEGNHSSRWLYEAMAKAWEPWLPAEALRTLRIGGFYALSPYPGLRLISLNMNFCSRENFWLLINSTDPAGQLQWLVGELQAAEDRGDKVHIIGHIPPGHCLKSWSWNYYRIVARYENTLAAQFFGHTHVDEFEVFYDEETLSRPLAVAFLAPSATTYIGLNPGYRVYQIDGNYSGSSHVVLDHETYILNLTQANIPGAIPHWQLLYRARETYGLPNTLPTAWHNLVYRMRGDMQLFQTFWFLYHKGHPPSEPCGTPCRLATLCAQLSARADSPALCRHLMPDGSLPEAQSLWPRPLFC
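Steps: dispense placental human ASM, pin compound, wait 10 min at room temperature, add HMU-PC0 substrate at 9 uM final, incubate 60 min at 37 °C, add stop solution raising pH to 10, read fluorescence.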
CCT chaperon mod: cytosolic chaperonin activity modulation | purified chaperonin ATPase assay, HTRF ADP detection, 30 min | activity change, % (no concentration beside the values), hits read low | hit rate 0.3% among 360,000 | AID 651819; in the data active = activity change below about -30%; note: % is set by controls: 0 for no effect and ±100 for the full control effect
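Nucleotide hydrolysis assay: TRiC at 20–40 nM final (set by batch activity) with 10 uM ATP, 30 min at 37 °C, in presence of 76 uM compound. Detection by competitive ADP HTRF, 30 min ambient.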
The depositor's hits bear a star; u = inconclusive; x = no result shown; ! = not active in a repeat; [ ] = remark or other dose. Unless noted, calls come from the whole dose curve; as a rule, active = well fitted curve in the direction sought with a large enough effect; inconclusive = small, poorly fitted or top-dose-only effect, or another doubt; inactive = no such curve, though single readings can be large; an effect the other way counts as inactive or inconclusive.

SMILES	MmCpn inh	p53 reactivator	ALOX12 inh	PINK1 modulator	S-ASM inh	CCT chaperon mod
Cc1sc2c3ccsc3ccc2[n+]1C	-3%	0%	16µM*	2%	-1%	-1
COc1ccc(Cl)cc1NC(=O)C(C)N1CCN(S(=O)(=O)Cc2ccccc2)CC1 (centres undefined)	x	x	19%	x	x	x
Cn1c(=O)n(Cc2ccccc2)c(=O)c2sc3c(c21)COC(C)(C)C3	x	x	-11%	x	x	x
O=C1CSC(=S)N1N=Cc1ccccc1O	x	x	6.3µM*	-5%	6%	-3
CCOC(=O)N1CCN(C(=O)CNC(=O)c2cc3cc(OC)c(OC)cc3n2C)CC1	x	x	2%	x	x	x
CCN(CC(=O)NC)S(=O)(=O)c1cccc2cc(C)cnc12	x	x	-16%	x	x	x
CC1(C)CC(N2CCCCC2)=CC(=NCCCN2CCOCC2)C1	x	x	22µM*	x	x	x
COc1ccc(S(=O)(=O)Nc2cccc(-c3ccc(N4CCCCC4)nn3)c2)c(OC)c1	x	x	11µM*	x	x	x
O=C(Cn1[nH]c(=O)c2ccccc2c1=O)OCC(=O)c1ccc(Br)cc1	0%	0%	-13%	5%	-1%	-1
COc1ccc(-c2cc(C(F)(F)F)nc(S(=O)(=O)CCC(=O)Nc3ccccc3)n2)cc1	x	x	2%	x	x	x
Cc1cc(NS(=O)(=O)c2ccc(NC(=S)NC(=O)c3ccccc3)cc2)no1	-3%	11%	16µM*	1%	-4%	1
COc1cc(OC)c(/C=C/c2cc3ccccc3c[n+]2C)c(OC)c1	x	x	x	11µM*	x	x
COc1ccc(-c2c(C)[nH]n3c(=O)c(Cl)c(C)nc23)cc1	x	x	5%	x	x	x
Cc1sc2ccc3sccc3c2[n+]1C	1%	1%	11µM*	0%	1%	-5
O=C(Cc1ccc(Cl)cc1)N1CCC2(CC1)NC(=O)N(c1ccccc1Cl)N2	x	x	1.4µM*	x	x	x
O=S(=O)(NC[C@H]1O[C@@H](CO)[C@@H](O)[C@H]1N1CCCC1)c1cccs1	x	x	16µM*	x	x	x
C/C(=N\NC(N)=S)C1C2C3CC4C5CC(C42)C1C53 (centres undefined)	3%	2%	18µM*	0%	4%	3
CCOc1cc(CNc2ncc(-c3ccc(OC)cc3)n2C)ccc1O	0%	3%	1µM*	4%[38.3 µM]	4%	1
CCOC(=O)c1c(C)c(C(=O)Nc2ccc(Br)cc2C)c(C)n1C	x	x	-30%	x	x	x
NCc1ccc(NC(N)=O)cc1	x	x	-35%	x	x	x
O=C(NCC1CC1)c1ccc(-n2ccnc2)c2ccoc12	x	x	10µM*	0%	x	0
Cc1nnc(SCC(=O)NCCc2ccco2)c2nn(-c3ccc(Cl)cc3)c(C)c12	x	x	32µM*	x	x	x
Cc1ccc(C(=O)O)cc1NC(=S)NC(=O)c1ccc([N+](=O)[O-])c(C)c1	2%	4%	20µM*	4%	-5%	-1
Cc1ccc(NC(=O)CCC2CCCCC2)c(NC(=O)c2ccco2)c1	x	x	3.5µM*	x	x	x
Cc1ccc(/C=N/N2CCN(C3c4ccccc4-c4ccccc43)CC2)s1	0%	2%	-9%	16%	2%	-56*
SMILES	MmCpn inh	p53 reactivator	ALOX12 inh	PINK1 modulator	S-ASM inh	CCT chaperon mod
CC(=O)Nc1ccc2c(O)cc(S(=O)(=O)O)cc2c1	x	x	u	4%	14%	-2
Nc1ccc2c(O)cc(S(=O)(=O)O)cc2c1	x	x	u	-1%	336%	-27
Cc1noc(C)c1CNCC1(COc2cccnc2)C[C@@H](O)[C@@H](O)C1 (some centres undefined)	x	x	13µM*	x	x	x
CC(=O)n1cc([C@@H]2C=C(C(=O)N3CCN(C)CC3)O[C@H](OCc3ccc(CO)cc3)C2)c2ccccc21	x	x	-56%	1%	8%	-3
COCCN1C(=S)N[C@@H](c2cccc(F)c2)C(C(=O)OC)=C1C	1%	10%	x	x	x	x
CCN(CC(=O)Nc1c(F)cccc1F)C(=O)c1ccc2ccccc2n1	0%	-5%	-1%	2%	7%	-1
O=C1Nc2ccccc2SC1c1ccccc1 (centres undefined)	4%	1%	0%	2%	-4%	0
COC(=O)c1c(C)sc(-c2c(-c3ccc4c(c3)OCCO4)[nH]c3[nH]c(=O)[nH]c(=O)c23)c1O	x	x	25µM*	5%	x	x
CCN(CC)c1ccc(C(=O)NN2CC(O)=C(c3nc(-c4ccc(Cl)cc4)cs3)C2=N)cc1	x	x	-17%	x	x	x
O=C(OCC(=O)C12CC3CC(CC(C3)C1)C2)c1ccc([N+](=O)[O-])cc1Cl	x	x	6%	x	x	x
O=C1c2ccccc2CN1C1CCN(Cc2cccc3ccccc23)CC1	x	x	50µM*	x	x	x
O=C1CCCC2=C1C(c1ccsc1)CC(=O)N2c1ccc(C(F)(F)F)cc1 (centres undefined)	x	x	-4%	x	x	x
Oc1ccc(C=NNC(=S)Nc2ccc(F)cc2)c(O)c1	x	x	40µM*	u	3%	0
CCN1C(=O)[C@H]2[C@@H](c3ccc(OC)cc3)N[C@]3(CCCN(Cc4cccn4C)C3=O)[C@H]2C1=O	x	x	u	2%	x	-3
O=C1NCc2ccccc2CC12CCN(Cc1ccc(-c3ccccc3)cc1)C2 (centres undefined)	x	x	40µM*	x	x	x
C=CCn1c(SCC(=O)N2c3ccccc3Sc3ccccc32)nnc1-c1ccco1	0%	-4%	22µM*	0%	-3%	-2
O=c1c2ccc(F)cc2ncn1Cc1coc(-c2cccs2)n1	x	x	3%	x	x	x
CC(C)c1cc(=O)oc2cc(OS(=O)(=O)c3ccc4c(c3)OCCO4)ccc12	x	x	3%	x	x	x
Cc1cccc(NC(=S)N/N=C2/CCCCc3ccccc32)c1	0%	9%	32µM*	0%	-1%	-16
O=c1cc(Cl)[nH]c(=O)n1CCNc1ncc(C(F)(F)F)cc1Cl	-5%	u	0%	0%	5%	0
O=C(NC(=S)Nc1ccc2c(c1)OCCO2)c1ccco1	-1%	u	-19%	0%	2%	-5
S=C(NCc1ccc(Cl)cc1)Nc1ccccc1	0%	1%	u	4%	-3%	-1
Cn1nnc(NC(=S)NC(=O)c2ccc3ccccc3c2)n1	x	x	11µM*	3%	x	-1
CN(c1ccc(F)cc1)S(=O)(=O)c1ccc(Cl)c(C(=O)OCC(=O)NCc2ccco2)c1	-2%	1%	-5%	0%	0%	-31*
Cc1ccc(-c2cc(C(=O)O)c3ccc(Br)cc3n2)cc1	x	x	-28%	x	x	x
SMILES	MmCpn inh	p53 reactivator	ALOX12 inh	PINK1 modulator	S-ASM inh	CCT chaperon mod
Cc1ccc(OCCCOc2ccc(Cl)cc2/C=N/NC(=O)c2ccccc2)cc1C	x	x	4%	x	x	x
S=c1[nH]nc(Cc2ccccc2)n1Cc1ccco1	1%	4%	35µM*	8%[38.3 µM]	-2%	-1
COc1ccc(C(=O)/C(=C/c2ccco2)c2nc3ccccc3o2)cc1	x	x	14µM*	x	x	x
Cc1cccc(-c2cc(C(=O)NCc3ccncc3)c3ccccc3n2)c1	x	x	13%	x	x	x
Cc1ccccc1NC(=S)N/N=C1\CC(C)(C)Oc2ccc(O)cc21	-1%	-4%	40µM*	1%	56%	-4
O=C(Nc1ccc2oc(-c3cccnc3)nc2c1)c1ccc(Cl)c(Cl)c1	x	x	9%	x	x	x

Compound activity deposited in PubChem by National Center for Advancing Translational Sciences (NCATS).
